Screen size: about 1,200 compounds; about 55 (5%) were called active. Entries that show only a call come without a potency. Not shown: some 15% with an inconclusive outcome. The call rests on the fitted dose curve; in most records, active means well fitted inhibition curve with a large enough effect; inconclusive means small, poorly fitted or top-dose-only effect; inactive means no such curve, though single readings can be large or run the other way. Only a selection was taken, and actives are over-represented in it overall.
assay: qHTS Assay to Find Inhibitors of Chronic Active B-Cell Receptor Signaling: Hit Validation in Renilla Reporter Assay; conditions: TMD8 IkB-Renilla luciferase reporter, NF-kB signaling; series mostly up to 57.5 µM; further: nearly all actives have a fitted effect of over 70% in size
Summary of the method: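 Orthogonal secondary test of primary-screen hits in ABC-DLBCL cells carrying constitutively expressed IkB-Photinus and Renilla luciferase reporters, read by Dual-Glo luminescence; luciferases differ from the primary assay's click beetle enzymes, to exclude assay-specific artifacts.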
Potency means the concentration at half of the fitted maximal effect.

Structure (SMILES)	Potency
Cc1ccc(C(=O)c2cc([N+](=O)[O-])ccc2N2CCCCC2)cc1C	inactive
O=[N+]([O-])c1cc(/C=N/O)ccc1Sc1ccccc1	inactive
CCOC(=O)C1CCN(C(=O)CSc2cc(=O)n(CC)c3ccccc23)CC1	inactive
CCOC(=O)C1=C(COC(=O)/C=C/c2ccc(O)c(OC)c2)NC(=O)NC1C (stereo unspecified)	inactive
COc1ccc(/C=C/C(=O)c2cc(F)ccc2OC(=O)c2ccc(OC)c(OC)c2)cc1OC	7.57 µM (active)
COc1ccccc1-c1noc(CSc2nc(N)cc(=O)[nH]2)n1	inactive
CN(C)c1nc(=NCc2ccco2)ss1	16.9 µM (active)
N#CC1=C(N)Oc2cc(N)ccc2C1c1cccc(Br)c1 (stereo unspecified)	inactive
COc1cc(NC(=S)NC(=O)c2ccccc2F)ccc1NC(=O)c1ccco1	inactive
CC1CCc2c(sc(NC(=O)CSc3nc(N)cc(=O)[nH]3)c2C(N)=O)C1 (stereo unspecified)	inactive
CCn1c(=O)c([N+](=O)[O-])c(Cl)c2ccccc21	2.39 µM (active)
Cc1ccc(S(=O)(=O)n2cc(-c3ccccc3)c3ccccc32)cc1	inactive
COc1ccc(OC)c(Nc2c3c(nc4ccccc24)CCC3)c1	inactive
CCOC(=O)c1c(C)c(C(=O)OCC)n(C)c1C	inactive
COc1ccc(NC(=O)Cn2nnc(-c3ccccc3NS(=O)(=O)c3ccc(OC)cc3)n2)cc1	inactive
CCOc1ncccc1C(=O)N1CCN(c2cc(Cl)ccc2C)CC1	inactive
O=C(Oc1c(CN2CCOCC2)cc(Cl)c2cccnc12)c1ccc(F)cc1	inactive
COc1ccc(/C=N/NC(=O)CCn2cnc(-c3ccccc3)c2-c2ccccc2)cc1	26.9 µM (active)
CCOc1ccc(S(=O)(=O)Nc2ccc3oc(C)c(C(=O)OCCOC)c3c2)cc1	inactive
COc1cc2sc(-c3ccc(S(C)(=O)=O)cc3)c(C#CCO)c2cc1OC	inactive
CCOC(=O)c1[nH]c(C)c(C(=O)c2cc(F)ccc2F)c1C	inactive
CCOc1ccc(OCc2ccc(C(=O)N/N=C(\C)c3ccccn3)cc2)cc1	inactive
COc1cc2c(cc1OC)-c1cc(NC3CCCCCC3)nc(=O)n1CC2	inactive
CC(C)N1C(=O)/C(=C\c2nc3ccccc3c(=O)[nH]2)c2ccccc21	23.9 µM (active)
Cc1onc(-c2ccccc2)c1C(=O)Nc1cc(C(F)(F)F)ccc1N1CCOCC1	inactive
O=C(Oc1ccc2ccc(OC(=O)N3CCOCC3)cc2c1)N1CCOCC1	inactive

Structure (SMILES)	Potency
CCOC(=O)C1CCN(S(=O)(=O)c2c(Cl)ccc3nonc23)CC1	3.01 µM (active)
CNC(=S)N/N=C(\C)c1ccc2c(c1)OCCO2	inactive
O=c1cc(-c2ccccc2)[nH]c2ccccc12	inactive
Cc1cc(Cl)n2c(nc3ccccc32)c1C#N	1.9 µM (active)
COC(=O)[C@@H]1[C@@H](C#N)C2(c3ccccc3-c3ccccc32)N(c2ccc(Cl)cc2)N1C#N	4.78 µM (active)
COCCn1c(-c2cccc([N+](=O)[O-])c2)nc2c1c(=O)[nH]c(=O)n2Cc1ccccc1	inactive
CCOc1ccc2c(c1)OC(c1ccc(OC)cc1)(C(F)(F)F)NC2=O (stereo unspecified)	inactive
C/C(=N\NC(=O)c1c([N+](=O)[O-])c(C)nn1C)c1ccc(NC(=O)C2CCCC2)cc1	inactive
CCCC(=O)OCCNc1cc(Sc2nccn2C)c2nonc2c1[N+](=O)[O-]	3.79 µM (active)
CC(=O)N1CC(=O)N=C1SCC(=O)Nc1nc(C)c(-c2ccccc2)s1	inactive
CCc1ccc(/C=N/NC(=O)c2cc(C3CC3)nc3ccccc23)s1	inactive
COc1ccc(-c2cnnn2-c2ccc(NC(=O)c3ccc(S(=O)(=O)N4CCCCC4)cc3)cc2)cc1OC	inactive
S=c1nn[nH]n1C12CC3CC(CC(C3)C1)C2	inactive
O=C(/C=C/c1ccccc1)c1ccc(NC2=NCCCS2)cc1	21.3 µM (active)
CCOC(=O)C1=C(C)NC(C)=C(C(=O)OCC)C1/C=C/c1ccccc1	inactive
COc1ccc(/C=N/NC(=O)c2ccc3c(c2)NC(=O)C(C)(C)O3)cc1OC	inactive
CCOC(=O)c1[nH]c(C)c(C(=O)OCC)c1C	inactive
CCOc1ccc(C2=Nn3c(nnc3-c3ccccc3OC)SC2)cc1	inactive
Cc1ccc(C(=O)c2cc([N+](=O)[O-])ccc2N2CCCCC2)c(C)c1	inactive
Cc1nc(N2N=C(c3ccc(Cl)cc3)CC2c2ccco2)sc1C(=O)N(C)C (stereo unspecified)	inactive
OC(CNCc1ccc(-c2ccccc2)cc1)c1ccccc1 (stereo unspecified)	inactive
COc1ccc(/C=C/C(=O)c2cc(F)ccc2OC(=O)c2ccccc2C)cc1OC	13.5 µM (active)
CCOC(=O)CSC1=C(C#N)C(c2ccc(C)o2)CC(=O)N1 (stereo unspecified)	inactive
CCc1c(C)c(C#N)c2nc3ccccc3n2c1Cl	0.953 µM (active)
Cc1c(C(=O)N/N=C/c2ccc(Cl)cc2)[nH]c2ccc(Cl)cc12	inactive
C/C(=N\NC(=O)c1ccc(F)cc1)c1ccccn1	inactive

Structure (SMILES)	Potency
O=C(N1CCN(c2ccccn2)CC1)N1c2ccccc2Sc2ccccc21	inactive
CCc1ccc(NC(=O)C(C)OC(=O)/C=C/c2ccc(O)c(OC)c2)cc1 (stereo unspecified)	inactive
CCOc1nc(OCC)nc(N2CCC(C)CC2)n1	inactive
CC(C)(C)c1ccc(C(=O)CCC(=O)NCc2ccccc2)cc1	inactive
C=CCNC(=S)N/N=C/c1cn(C)c2ccccc12	inactive
N=C1SCC(=O)N1c1ncc(Cc2cccc(Cl)c2)s1	3.01 µM (active)
NC(=S)N=Nc1c(O)n(Cc2ccc(Br)cc2)c2ccccc12	inactive
O=C(Oc1ccc(Cl)c2cccnc12)C12CC3CC(CC(C3)C1)C2	inactive
O=C(Nc1ncc(Cc2ccc(SC(F)F)cc2)s1)c1ccc(OC(F)F)cc1	inactive
COc1cccc(N2CC(O)=C(c3nc4ccccc4s3)C2=N)c1	inactive
COc1cc(OC)c2c(-c3cccc(-c4ccc(NC(C)=O)cc4)c3)cc(=O)oc2c1	inactive
COc1cc(C2C(C#N)=C(N)Oc3cc(N)ccc32)cc(OC)c1OC (stereo unspecified)	inactive
COc1ccc(NC(=S)N/N=C/c2ccc(F)cc2)cc1OC	inactive
COc1cccc(/C=C/C(=O)Nc2cc(S(=O)(=O)N3CCOCC3)ccc2OC)c1	inactive
COc1ccc(C)cc1NS(=O)(=O)c1ccc(-c2cnc(C3CC3)o2)cc1	inactive
O=C(CCl)Nc1cccc(S(=O)(=O)NC2=NCCCCC2)c1	19 µM (active)
N=C1SCC(=O)N1c1ncc(Cc2ccccc2Cl)s1	8.49 µM (active)
Cn1c(=O)n(Cc2ccccc2Cl)c2ccccc21	inactive
COc1ccc(S(=O)(=O)Nc2cc3c(C(C)=O)c(C)oc3c3ccccc23)cc1	inactive
CCOC(=O)C1=C(C)NC(C)=C(C(=O)OCC)C1C(=O)OCC(=O)NCc1ccccc1OC	inactive
COc1ccc(/C=N\NC(=O)c2ccccc2F)cc1COc1ccc(F)cc1F	inactive
CC1=CC(C)(C)N(S(=O)(=O)c2ccc(C)cc2)c2ccc(C)cc21	inactive
CC(C)N=C(NS(=O)(=O)c1ccccc1)C(Cl)(Cl)Cl	26.9 µM (active)
CC(=O)c1cc(C#N)c(SCCC(C)C)nc1C	inactive
COc1ccc(C)cc1NC(=O)CNC(c1ccccc1)c1ccc(C)cc1 (stereo unspecified)	inactive
CCc1ccc(CCC(=O)Nc2ncc(Cc3ccccc3Cl)s2)o1	inactive

Structure (SMILES)	Potency
Nc1cc(=O)[nH]c(SCC(=O)Nc2cc(Cl)cc(Cl)c2)n1	inactive
COc1ccc(N(C(=O)c2ccccc2C)S(=O)(=O)c2cccs2)cc1	inactive
CCOC(=O)C(C)Oc1cccc2c(=O)n(CC(=O)NCc3ccccc3)ccc12 (stereo unspecified)	inactive
COc1ccc(-c2[nH]ncc2/C=C(\C#N)C(=O)NC2CC2)cc1	inactive
O=C(Oc1c(Cl)cc(Cl)c2cccnc12)c1cccs1	23.9 µM (active)
COc1cc2c(cc1OC)-c1cc(Nc3ccc(C)cc3)nc(=O)n1CC2	inactive
CCN(CC)c1ccc(NC(=O)CN2CCN(CC(=O)Nc3ccccc3F)CC2)cc1	inactive
CN(C)c1nc(=Nc2cccc(Cl)c2)ss1	10.7 µM (active)
COC(=O)CCC(=O)NC(=S)Nc1sc(C)c(C)c1C(N)=O	inactive
O=C(CSc1nc2ccccc2c(=O)n1-c1ccccc1F)NC1CC1	inactive
Cc1ccc(COC(=O)c2cc([N+](=O)[O-])ccc2N2CCOCC2)cc1	inactive
O=C(/C=C/c1ccco1)NC(=S)Nc1cccc(-c2nc3ccccc3o2)c1	inactive
CCOC(=O)c1c(C)n(C)c2ccc(OC)c(NC(=O)CN3CCC4(CC3)OCCO4)c12	inactive
CC(C)N1C(=O)/C(=C/c2nc3ccccc3c(=O)n2-c2ccccc2)c2ccccc21	13.5 µM (active)
Cc1cccc(NS(=O)(=O)c2ccc(C3CCCCC3)cc2)n1	13.5 µM (active)
COc1ccc(-c2cnnn2-c2ccc(N)cc2)cc1OC	inactive
COc1ccc(/C=C/C(=O)c2cc(F)ccc2OC(=O)c2ccccc2OC)cc1OC	6.75 µM (active)
O=C(CCl)Nc1cc(S(=O)(=O)N2CCCCCC2)ccc1Cl	inactive
O=C(/C=C\c1ccco1)Nc1cc([N+](=O)[O-])ccc1F	inactive
CCOc1ccc(NC(=O)c2cc(OC)nc3ccccc23)cc1	inactive
O=C(N/N=C/c1ccc(Cl)cc1)c1n[nH]c2c1CCCC2	inactive
CCOc1ccccc1NS(=O)(=O)c1ccc(-c2cnc(C3CC3)o2)cc1	inactive
Cc1nc(NC(=O)c2cnccn2)ccc1Br	inactive

Source: PubChem BioAssay AID651568 (National Center for Advancing Translational Sciences (NCATS), 2012)
